Screens as filed in PubChem.
The list is not random: actives were taken first. Their share in the collection is about 4.7%.
PTK2B oligo ant = Pyk2 (human) oligomerization antagonism. z-score (the deposit names both 25 µM and 10 µM). 99,000 tested, 0.83% active. Q293 cells, Pyk2 FERM NanoBiT luminescence; hits give low values. Q14289;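 active means Z-score of -3 or lower, scaled per plate to the spread of control and sample wells; inactive means z-score above -3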;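 further: negative z-score means lost luminescence so less FERM oligomerization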
PLK1 kinase inh = inhibitors of human PLK1 kinase | recombinant PLK1 kinase, TR-FRET peptide phosphorylation | inhibition, % at 10 µM | 97,000 tested, 0.53% active | P53350;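 active means inhibition of 50% or more in the single-concentration screen; inactive means inhibition below 50%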;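 further: 0% = DMSO max control and 100% = H-89 dihydrochloride min control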
hDAT+cocaine = human DAT dopamine uptake with cocaine, either direction; B-score at 10 µM; AID 449768; LLC-PK1 hDAT cells, [14C]-dopamine uptake with cocaine IC80; actives deviate in either direction; 110,000 tested, 1.3% active; Q01959;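 active means Z score or B-score, a plate-position-corrected score, falls beyond the plate's 99.7% confidence bounds, in either direction; inactive means both scores lie inside the 99.7% bounds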;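 further: scored against the spread of the other compound wells on the same plate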
Cav3 T inh = inhibitors of human Cav3.2 T-type calcium channel; O95180; Cav3.2-expressing cells, Fluo-4 calcium fluorescence FDSS; hits give low values; B-score at 10 µM; 100,000 tested, 4% active;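 active means single-dose well whose peak fluorescence ratio is a statistical outlier from its plate by either plate-standardised score or position-corrected B-score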
SDO1 yeast rescue = compounds rescuing growth of sdo1-depleted yeast, bone marrow failure model | S. cerevisiae sdo1-depleted JHY4D growth rescue, OD600 30 h; hits give high values; pdr5 snq2 efflux-pump mutant strain | z-score at 10 µM | 140,000 tested, 0.21% active | AID 817;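 active means z-score above 3 at both the 24 hr and the 30 hr optical density reads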;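 further: z-score against mean and SD of all compound wells on the same plate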
PLK1 PBD inh = blocks phosphopeptide binding to human Plk1 polo box domain. P53350. Plk1 PBD phosphopeptide binding, fluorescence polarization. inhibition, %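 (tested at about 20 µM)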. 97,000 tested, 0.13% active. AID 693; in the data active means inhibition above about 34%, passing the limit was not always enough
* marks the source's active call; other numbers are inactive results; . = not tested or not shown.

SMILES | PTK2B oligo ant | PLK1 kinase inh | hDAT+cocaine | Cav3 T inh | SDO1 yeast rescue | PLK1 PBD inh
O=C(NC(NNc1ccc([N+](=O)[O-])cc1)(C(F)(F)F)C(F)(F)F)c1ccccc1Cl | 0.84 | -8 | -0.23 | -8.5* | -1.8 | -24
CCc1ccc2[nH]c(=O)c(CN(Cc3ccc4c(c3)OCO4)C(=O)c3ccco3)cc2c1 | . | 7 | 0.49 | -3.3* | -0.08 | -18
N#Cc1c(N)nc(SCc2ccncc2)c(C#N)c1-c1cccs1 | -3.9* | . | -0.006 | -1.2 | -2.7 | .
COc1ccc2nc(-n3c(O)c(C4=c5ccccc5=NC4=O)[nH]c3=S)sc2c1 | -3.2* | . | . | . | -1.5 | .
O=C(NCC1CCCO1)C1CCCN1C(=O)NC1CCCCC1 (stereo not given) | 0.21 | -13 | -0.48 | 0.43 | 0.37 | -1
Cc1cccc(-n2ccnc2SCC(=O)Nc2ccc3c(c2)OCCO3)c1 | -1.7 | -8 | 1.8* | . | -1.6 | -13
CCN(CC)S(=O)(=O)c1ccc(OC)c(NC(=O)c2cccc([N+](=O)[O-])c2C)c1 | -0.36 | 0 | -7.7* | 0.036 | . | 29
O=C(c1cccc(COc2ccc(Cl)cc2Cl)c1)N1CCN(c2ccccn2)CC1 | -1.4 | -6 | 0.75 | -6.2* | -1.7 | -10
CCOc1cc(/C=N/NC(=O)C(=O)NCCCOC(C)C)cc(Br)c1O | . | . | . | . | 1.1 | .
Cc1cc(C)c(-n2c(C)cc(/C=C3/NC(=O)NC3=O)c2C)c(C)c1 | . | -4 | -0.13 | -6.1* | -1.6 | 29
Cc1ccc(-c2c[n+](Cc3ccc(Cl)c(Cl)c3)c3n2CCC3)cc1 | . | . | . | . | 0.53 | .
CCOC(=O)c1c(NC(=O)CSc2nnc(CNc3ccc(OC)cc3)n2C)sc(C)c1C | 0.43 | -6 | 1.1 | -6.6* | -0.95 | 15
COc1ccc(OC)c(S(=O)(=O)N2CCC(C(=O)NCc3ccccc3)CC2)c1 | 0.06 | -19 | 1.6 | 1.2 | -0.09 | 3
COc1cccc(C2=CC(=O)CC(c3ccco3)C2)c1 (stereo not given) | . | . | 0.06 | -0.36 | . | .
CC(Sc1nc2ccccc2n1C)C(=O)NC(c1ccccc1)c1ccccc1 (stereo not given) | -4* | -10 | -0.23 | -9.3* | -0.45 | 4
CCN(CC)S(=O)(=O)c1ccc(/C=C/C(=O)Nc2cccc(F)c2)cc1 | . | . | . | . | -0.59 | .
CCN(C(=O)COc1ccc(C)nc1[N+](=O)[O-])C1CCS(=O)(=O)C1 (stereo not given) | . | . | . | . | 1.3 | .
COc1cccc(OCc2nnc(SCC(=O)NCc3ccco3)n2CCc2ccccc2)c1 | -0.33 | -8 | -0.38 | -7.6* | -0.65 | -32
Cc1c(CN(C)C)c2c(n1C)C(=O)c1ccc(Br)cc1-2 | 0.7 | 32 | -1.2 | 0.84 | 1.7 | -12
O/N=C/c1cc(Br)ccc1OCc1ccc(F)cc1 | -1.9 | 8 | 1.3 | -4.6* | . | 0
O=C(Nc1ccc2nc(SCc3ccc(Cl)cc3)sc2c1)c1ccccc1C(=O)N1CCOCC1 | 0.4 | -15 | -7.1* | -1.1 | -1.2 | -13
COc1ccc(NC(=O)Cc2coc3cc(C)c(C(C)C)cc23)cc1S(=O)(=O)N1CCOCC1 | . | . | . | . | 0.4 | .
CC1(C)C2CCC1(CS(=O)(=O)Nc1ccc(S(=O)(=O)N3CCCCC3)cc1)C(=O)C2 (stereo not given) | 0.69 | . | . | . | -0.21 | .
CCC(C)NC(=O)CCc1nc2ccccc2n1-c1ccccc1 (stereo not given) | . | . | . | . | 0.9 | .
N=C1SC(c2ccccc2)C(=O)N1c1ncc(Cc2ccccc2Cl)s1 (stereo not given) | . | . | . | . | -0.17 | .
Cc1ccc(CNn2cnnc2SCC(=O)NC(C)(C)C)cc1 | 0.71 | 2 | 2.2* | 1.2 | 0.2 | -3
CCOc1ccc(S(=O)(=O)n2cc(-c3ccc(F)cc3)c(N)n2)cc1 | 0.68 | -15 | -0.081 | -0.07 | -0.75 | -28
Cc1ccccc1NC(=O)N1CCCC(c2nc(-c3ccc(C(C)C)cc3)no2)C1 (stereo not given) | -0.71 | -1 | -1.7 | -4.2* | -0.6 | 17
Cc1cc(NC(=O)CSc2nnc(COc3cccc(C)c3C)n2Cc2ccco2)no1 | 0.21 | -8 | -0.58 | -1 | -0.48 | 27
